Assay results from PubChem BioAssay (NCI).
Compounds without any hit were thinned out: in the full panel of roughly 83,000, 20% have a hit.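 Testing used 96-well plates and a 48-hour single-concentration exposure. Example: -40 means 40% of the starting cells died.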 Unmarked numbers belong to inactive results. Activity calls are given as the source filed them. Rule for the calls: active = growth percent below 10; inactive = the rest.

Experiments:
Experiment in all cases: NCI-60 one-dose screen, 48 h (100 = growth as untreated, 0 = no growth, -100 = all killed)
Conditions in all cases: 10 µM unless noted
[1] = tested on: SR leukemia
[2] = tested on: RPMI-8226 leukemia
[3] = tested on: OVCAR-8 ovarian
[4] = tested on: OVCAR-5 ovarian
[5] = tested on: OVCAR-4 ovarian
[6] = tested on: SK-OV-3 ovarian
[7] = tested on: IGROV1 ovarian
[8] = tested on: OVCAR-3 ovarian
[9] = tested on: HS 578T breast
[10] = tested on: NCI/ADR-RES ovarian
[11] = tested on: T-47D breast
[12] = tested on: BT-549 breast
[13] = tested on: MDA-MB-435 melanoma
[14] = tested on: SW-620 colon
[15] = tested on: MCF7 breast
[16] = tested on: HCT-116 colon
[17] = tested on: HCC-2998 colon
[18] = tested on: KM12 colon

CC(=O)[C@H]1CC[C@]2(C)[C@@H]1CC[C@@H]1[C@@]3(C)C/C(=C/c4cccnc4)C(=O)C(C)(C)[C@@H]3CC[C@]12C
growth [1]: 40.9%
growth [2]: 8.88% (active)
growth [3]: 27.1%
growth [4]: 132%
growth [5]: 43.6%
growth [6]: 87.2%
growth [7]: 93.4%
growth [8]: 47.4%
growth [9]: 94.2%
growth [10]: 67.2%
growth [11]: 13.6%
growth [12]: 50.6%
growth [13]: 75.1%
growth [14]: 61.9%
growth [15]: 34.8%
growth [16]: 33.2%
growth [17]: 99.9%
growth [18]: 49.1%

CNC1=C(Br)C(=O)c2c(C(=O)OC)c(C)nc(C)c2C1=O
growth [1]: 86.5%
growth [2]: 75.8%
growth [3]: 38.7%
growth [4]: 97.3%
growth [5]: 35.4%
growth [6]: 116%
growth [7]: 67.6%
growth [8]: 1.75% (active)
growth [9]: 72.4%
growth [10]: 74.7%
growth [11]: 62.8%
growth [12]: 104%
growth [13]: -66.8% (active)
growth [14]: 48.2%
growth [15]: 45.2%
growth [16]: 25.3%
growth [17]: 69.6%
growth [18]: 62.4%

Nc1cc(-c2ccc(Cl)cc2)nn1-c1nc(-c2ccc(Br)cc2)cs1
growth [1]: 91.3%
growth [2]: 100%
growth [3]: 103%
growth [4]: 93.7%
growth [5]: 103%
growth [6]: 92.4%
growth [7]: 99.9%
growth [8]: 106%
growth [9]: 98%
growth [10]: 105%
growth [11]: 98.2%
growth [12]: 100%
growth [13]: 99.7%
growth [14]: 106%
growth [15]: 89.8%
growth [16]: 94.4%
growth [17]: 101%
growth [18]: 104%

CCOC(=O)CC1CSC(N/N=C/c2ccc(O)cc2)=N1 (stereo unspecified)
growth [1]: 98.5%
growth [2]: 104%
growth [3]: 103%
growth [4]: 100%
growth [5]: 108%
growth [6]: 88.8%
growth [7]: 97.3%
growth [8]: 110%
growth [9]: 104%
growth [10]: 108%
growth [11]: 93.2%
growth [12]: 100%
growth [13]: 103%
growth [14]: 98.1%
growth [15]: 91%
growth [16]: 81.1%
growth [17]: 97.4%
growth [18]: 100%

Cn1cc(-c2ccc3occ(-c4cccc(-c5ccncc5)c4)c3n2)cn1
growth [1]: 3.95% (active)
growth [2]: 0.0083% (active)
growth [3]: 7.42% (active)
growth [4]: 55.4%
growth [5]: 36.5%
growth [6]: 31.8%
growth [7]: 15.7%
growth [8]: 18.4%
growth [9]: -10.7% (active)
growth [10]: 4.84% (active)
growth [11]: -6.42% (active)
growth [12]: 10.9%
growth [13]: -2.73% (active)
growth [14]: 17.8%
growth [15]: 6.54% (active)
growth [16]: 10.4%
growth [17]: 45%
growth [18]: 12.4%

CCOC(=O)/C=C1\S/C(=N\Nc2cc(=O)[nH]c3ccc(OC)cc23)N(c2ccccc2)C1=O
growth [1]: 50.4%
growth [2]: 87.2%
growth [3]: 98.7%
growth [4]: 106%
growth [5]: 82.7%
growth [6]: 104%
growth [7]: 92.2%
growth [8]: 95.8%
growth [9]: 103%
growth [10]: 104%
growth [11]: 73.6%
growth [12]: 99.6%
growth [13]: 97%
growth [14]: 95.3%
growth [15]: 69.4%
growth [16]: 93.9%
growth [17]: 115%
growth [18]: 91.8%

CCOc1ccc(N2C(=O)CCSC2=S)cc1
growth [1]: 116%
growth [2]: 104%
growth [3]: 104%
growth [4]: 107%
growth [5]: 109%
growth [6]: 101%
growth [7]: 99.1%
growth [8]: 114%
growth [9]: 105%
growth [10]: 105%
growth [11]: 104%
growth [12]: 108%
growth [13]: 98%
growth [14]: 104%
growth [15]: 100%
growth [16]: 112%
growth [17]: 104%
growth [18]: 107%

Clc1ccc2c(NCCCn3cnc4c(N5CCCC5)nc(Cl)nc43)ccnc2c1
growth [1]: 84.2%
growth [2]: 115%
growth [3]: 103%
growth [4]: 101%
growth [5]: 100%
growth [6]: 88.2%
growth [7]: 89%
growth [8]: 101%
growth [9]: 104%
growth [10]: 93.3%
growth [11]: 85.6%
growth [12]: 97.7%
growth [13]: 101%
growth [14]: 103%
growth [15]: 91.9%
growth [16]: 93.4%
growth [17]: 108%
growth [18]: 98.1%

CCOC(=O)C1=CCC(n2cc(F)c(=O)[nH]c2=O)O1 (stereo unspecified)
growth [1]: 99.8%
growth [2]: 105%
growth [3]: 97%
growth [4]: 119%
growth [5]: 130%
growth [6]: 121%
growth [7]: 126%
growth [8]: 92.5%
growth [9]: 116%
growth [10]: 106%
growth [11]: 98.5%
growth [12]: 107%
growth [13]: 110%
growth [14]: 89.9%
growth [15]: 93.1%
growth [16]: 96.7%
growth [17]: 103%
growth [18]: 88.3%

CN(C)CCCN(CCC1CCCCC1)CCC1CCCCC1
growth [1]: -35.3% (active)
growth [2]: 23.8%
growth [3]: 81.1%
growth [4]: 83.3%
growth [5]: 71.2%
growth [6]: 97%
growth [7]: 39.7%
growth [8]: 34.6%
growth [9]: 58.1%
growth [10]: 74.4%
growth [11]: -37.6% (active)
growth [12]: 86%
growth [13]: -33.2% (active)
growth [14]: 40.6%
growth [15]: -24.1% (active)
growth [16]: 29%
growth [17]: -88.1% (active)
growth [18]: 12%

Cc1ccc(-c2nc(C#N)c(S(=O)(=O)n3nc(C)cc3N)o2)cc1
growth [1]: -25.8% (active)
growth [2]: 46.5%
growth [3]: 87.2%
growth [4]: 99.8%
growth [5]: 111%
growth [6]: 108%
growth [7]: 80.8%
growth [8]: 54.3%
growth [9]: 103%
growth [10]: 98.5%
growth [11]: 55.2%
growth [12]: 80.4%
growth [13]: 96.2%
growth [14]: 15%
growth [15]: 88.2%
growth [16]: 65.5%
growth [17]: 110%
growth [18]: 92.8%

Cc1[nH]c(C(=O)Nc2ccc(C(N)=O)cc2OC(C)C)c(Cl)c1Cl
growth [1]: 79.2%
growth [2]: 90.4%
growth [3]: 101%
growth [4]: 98.3%
growth [5]: 98.2%
growth [6]: 96.4%
growth [7]: 95.1%
growth [8]: 105%
growth [9]: 88.7%
growth [10]: 112%
growth [11]: 74.9%
growth [12]: 95.4%
growth [13]: 105%
growth [14]: 105%
growth [15]: 88.7%
growth [16]: 98.3%
growth [17]: 110%
growth [18]: 98.5%

FC(F)(F)c1cc(N2CCCCC2)nc(NCCCNc2ccnc3cc(Cl)ccc23)n1
growth [1]: -4.99% (active)
growth [2]: 39.9%
growth [3]: 66.2%
growth [4]: 87.6%
growth [5]: 43.4%
growth [6]: 72.1%
growth [7]: 60%
growth [8]: 54.8%
growth [9]: 74.7%
growth [10]: 44.9%
growth [11]: 37.7%
growth [12]: 61.2%
growth [13]: 76%
growth [14]: 94.3%
growth [15]: 43.7%
growth [16]: 39.3%
growth [17]: 37.5%
growth [18]: 64.7%

O=C(Nc1ccccc1CNc1nc(Nc2ccc(OCCN3CCCC3)cc2)ncc1Cl)NC1CCCCC1
growth [1]: 5.48% (active)
growth [2]: 60.8%
growth [3]: 57.5%
growth [4]: 114%
growth [5]: 46.6%
growth [6]: 104%
growth [7]: 88.1%
growth [8]: 99.5%
growth [9]: 85.2%
growth [10]: 74%
growth [11]: 100%
growth [12]: 83.7%
growth [13]: -83.9% (active)
growth [14]: 87.7%
growth [15]: 55.2%
growth [16]: 90.9%
growth [17]: 95.5%
growth [18]: 71.5%

C=C(C)[C@@H]1CC[C@]2(COC(=O)c3cccnc3)CC[C@]3(C)[C@H](CC[C@@H]4[C@@]5(C)CCCN(C(=O)c6cccnc6)C(C)(C)[C@@H]5CC[C@]43C)[C@@H]12
growth [1]: 11.3%
growth [2]: 14%
growth [3]: 26.9%
growth [4]: 53.9%
growth [5]: 37.6%
growth [6]: 53.1%
growth [7]: 42.8%
growth [8]: 32.9%
growth [9]: 59%
growth [10]: 42.7%
growth [11]: 31.3%
growth [12]: 51.9%
growth [13]: 38.3%
growth [14]: 32.2%
growth [15]: 25.6%
growth [16]: 28.1%
growth [17]: 50.1%
growth [18]: 31.2%

CCOC(=O)c1cc(C(=O)c2cc(OC)cc(OC)c2)n2ccccc12
growth [1]: 16.3%
growth [2]: 27.6%
growth [3]: 42.2%
growth [4]: 95.2%
growth [5]: 72.4%
growth [6]: 35.8%
growth [7]: 52.7%
growth [8]: -5.04% (active)
growth [9]: 39.4%
growth [10]: 12.4%
growth [11]: 49.3%
growth [12]: 35.7%
growth [13]: -4.66% (active)
growth [14]: 28.2%
growth [15]: 22.3%
growth [16]: 12.2%
growth [17]: 54.7%
growth [18]: 24.2%

CC1=C(C(=O)OCc2ccccc2)C(c2ccc3c(c2)OCO3)n2c(nc3ccccc32)N1 (stereo unspecified)
growth [1]: 9.81% (active)
growth [2]: 39.8%
growth [3]: 46.7%
growth [4]: 64.4%
growth [5]: 73.8%
growth [6]: 41.7%
growth [7]: 41.4%
growth [8]: 12.1%
growth [9]: 0.752% (active)
growth [10]: 23.2%
growth [11]: 40.9%
growth [12]: 50.5%
growth [13]: -35.4% (active)
growth [14]: 17.6%
growth [15]: 20.6%
growth [16]: 18.8%
growth [17]: 56.4%
growth [18]: 17.3%
